Compounds with a hit are over-represented: about 4.1% of the library has one in this group of screens.
hgDAF-12 ag: agonists of H. glycines DAF-12 nuclear receptor. HEK293 GAL4-hgDAF12 UAS-luciferase reporter, agonist luminescence; normalized to butyrate control. AID 687014. activation, % at 6.8 µM. actives 1.8% (n = 370,000);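 active means activation above a cutoff set at the mean of all screened compounds plus 3 SD, cut at about 10% in these data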;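 further: 0% = DMSO wells and 100% = sodium butyrate wells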
hcDAF12 agonist: activates DAF-12 receptor from parasite H. contortus | HEK293 hcDAF-12 lit1-tk-luc reporter, luminescence; 0% DMSO, 100% Δ7-dafachronic acid | AID 652067 | actives 1.4% (n = 370,000) | activation, % at 6.8 µM;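 active means activation above the mean of all tested compounds plus 3 SD, cut at about 5.5% in these data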;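 further: 100% = response to 3 µM Δ7-dafachronic acid high control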
DAX1 inh-1: inhibitors of DAX1 repression of SF-1 activated StAR promoter; HEK293T StAR-luciferase reporter, SF-1/DAX-1 repression relief; inhibition, % at 6.8 µM; actives 1.1% (n = 370,000);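 active means inhibition above the mean over all tested compounds plus 3 SD, cut at about 3.6% in these data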;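 further: 0% = DAX-1 cells with DMSO and 100% = cells lacking DAX-1 with DMSO; higher inhibition means more luminescence from relief of DAX-1 repression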
ssDAF-12 act: activates DAF-12 receptor from parasite S. stercoralis. HEK293 ssDAF-12/GRIP1 lit1-tk-luc reporter, luminescence; % of 3 µM dafachronic acid response. activation, % at 6.8 µM. actives 1% (n = 370,000). AID 652126;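 active means activation above the mean over all tested compounds plus 3 SD, cut at about 0.9% in these data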;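 further: 0% = DMSO-only wells and 100% = 3 µM delta7-dafachronic acid wells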
DAX1 inh-2: inhibits human nuclear receptor DAX1. P51843. HEK293 Gal4-DAX1 luciferase reporter, luminescence. inhibition, % at 6.75 µM. actives 0.99% (n = 340,000). AID 504766;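 active means inhibition above the mean over all tested compounds plus 3 SD, cut at about 4.2% in these data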;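 further: 0% = DAX1-transfected cells with DMSO and 100% = empty-vector control cells with DMSO; inhibition shows as a rise in luminescence from relieved DAX1 repression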
Target sequence (P51843 207-470 limits assumed): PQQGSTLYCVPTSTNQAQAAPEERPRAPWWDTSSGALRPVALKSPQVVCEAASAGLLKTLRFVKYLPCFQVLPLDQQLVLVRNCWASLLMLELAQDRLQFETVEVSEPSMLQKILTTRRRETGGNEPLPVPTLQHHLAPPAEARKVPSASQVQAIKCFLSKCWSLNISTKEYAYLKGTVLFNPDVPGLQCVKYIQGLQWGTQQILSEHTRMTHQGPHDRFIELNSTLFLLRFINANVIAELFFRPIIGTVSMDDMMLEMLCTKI
LXRb hcDAF ctr: counter-screen for hcDAF-12 agonists: agonists of human LXR-beta; activation, % at 6.8 µM; shares compounds with hcDAF12 agonist; HEK293 Gal4-LXR tk-luc reporter, luminescence, 24 h; normalized: DMSO 0%, positive control 100%; 3,400 tested, under 10 active;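 active means mean percent activation of the reporter above a cutoff set as the average over tested compounds plus their standard deviation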
hcDAF12 ag: confirmation of H. contortus DAF-12 agonists; actives 61% (n = 3,400); HEK293 hcDAF-12 lit1-tk-luc reporter, luminescence; % of Δ7-dafachronic acid response; activation, % at 6.8 µM; AID 743032; shares compounds with hcDAF12 agonist;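 active means mean activation across triplicate tests above the threshold derived from the earlier primary screen, cut at about 5.5% in these data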;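 further: 0% = DMSO only wells and 100% = 3 µM Δ7-dafachronic acid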
* = called active by the depositor; · = no result given.

SMILES | hgDAF-12 ag | hcDAF12 agonist | DAX1 inh-1 | ssDAF-12 act | DAX1 inh-2 | LXRb hcDAF ctr | hcDAF12 ag
CCCCn1c(O)c2n(c1=O)Cc1ccccc1N=C2c1ccccc1 | -1 | 4 | -1 | -1 | · | · | ·
Cc1cc(C(=O)CN2CCCCC2)c(C)n1-c1ccc(F)cc1 | 5 | 1 | 1 | -1 | 2 | · | ·
COc1ccc(OC)c(/C=C/C(=O)NC2=NCCS2)c1 | 2 | 2 | 1 | -1 | 0 | · | ·
CCOC(=O)c1c(CN2CCN(C)CC2)n(-c2ccccc2)c2cc(Br)c(O)cc12 | -1 | -2 | 0 | -2 | 2 | · | ·
Cc1cccc(NNC(=S)Nc2ccccc2)c1 | 3 | 11* | 1 | 0 | 1 | 0 | 5
COc1ccc(C)cc1S(=O)(=O)N(C)CC(=O)N1CCCCC1 | 0 | 2 | 0 | -1 | -1 | · | ·
OCC[C@@H]1C[C@H](O)[C@@H](O)[C@@]2(OCCc3cc(C(F)(F)F)ccc32)O1 | -2 | 0 | 1 | -1 | · | · | ·
COc1ccc(S[C@]2(C(=O)N3CCN(c4ncccn4)CC3)CC(=O)N[C@@H]2c2ccc(OC)cc2)cc1 | 3 | -1 | -1 | 0 | · | · | ·
CCOC(=O)[C@]12CCCCC/C=C\1N(Cc1ccc(OC)cc1)C(=O)[C@H]2CC(=O)N1CCSCC1 | 0 | -2 | -1 | -2 | · | · | ·
CN(C)C(=O)C1=NOC2(C1)C(=O)Nc1ccccc12 (stereo not drawn) | 3 | -1 | 0 | 0 | · | · | ·
Cn1nc(-c2ccc(Cl)cc2)c2cc(C(=O)NCCCN3CCCC3)sc21 | 6 | 9.5* | 1 | 0 | 3 | 0 | 6.5*
C[C@H]1[C@@H](NCc2ccccc2)CC[C@@]23CCCN2C(=O)CCC[C@@H]13 | -1 | -1 | · | -1 | · | · | ·
Nc1ccc(N=Nc2ccccc2)c2ccccc12 | 1 | 8.2* | 0 | 1 | 1 | 0 | 5
Cc1cc(SCC(=O)O)nc2ccccc12 | 0 | 0 | 0 | -1 | -1 | · | ·
O=C(Nc1ccc2c(c1)CCC2)c1cccc(OC(F)F)c1 | 11* | 7.4* | 3 | 1.3* | · | 1 | 4
Cc1ccc([N+](=O)[O-])c2c1C(N1CCCCC1)C(C)(C)O2 (stereo not drawn) | -1 | -3 | 0 | -1 | 1 | · | ·
Fc1ccc(-c2nc3c(Cl)cc(C(F)(F)F)cn3c2Cl)cc1 | 6 | 9.6* | 1 | 0 | 7.9* | 1 | 8.7*
CCOC(=O)c1sc(-c2ccc(F)cc2)cc1N | 9 | 0 | 3 | -2 | 0 | · | ·
CCOC(=O)c1cc(-c2ccccc2)n(CC(=O)Nc2ccc(OC)cc2)c1C | -2 | 0 | 0 | -2 | 0 | · | ·
O=C(CNc1ccc2ccccc2c1)N/N=C/c1cc2ccccc2nc1Cl | 4 | 13* | 1 | 0 | -1 | 0 | 4
CCCCCOc1ccc(NS(C)(=O)=O)cc1 | 2 | 8.0* | 1 | 0 | 1 | 0 | 4
CCOC(=O)N1CCN(C(=O)c2cc3c(=O)n4cccc(C)c4nc3s2)CC1 | 2 | 7.4* | 0 | 0 | 2 | 0 | 3
COc1cc([N+](=O)[O-])ccc1N/C=C/C(=O)c1cccs1 | 17* | 17* | 3 | 2.3* | -2 | 1 | 16*
O=C(COc1ccccc1[N+](=O)[O-])OCC(=O)N1CCC(Cc2ccccc2)CC1 | -1 | 7.6* | 0 | -1 | -1 | 0 | 2
CCCCN(C)CCCNC(=O)c1cc(Nc2ccc(OC)c(OC)c2)nc2ccccc12 | 1 | 7.8* | 1 | 0 | 0 | 0 | 1
CC(=O)Nc1sc2c(c1-c1nc3ccccc3s1)CCN(C)C2 | 5 | 14* | · | 0 | · | 1 | 9.4*
Cc1[nH]c2ccccc2c1/C=N/Nc1cccc(C(=O)O)c1 | 13* | 11* | 1 | 0.9* | -3 | 1 | 13*
Cc1ccc(C2=Nc3ccccc3NC(C)(c3ccc(C)o3)C2)o1 (stereo not drawn) | 12* | 15* | 1 | 1.4* | 1 | 0 | 5.7*

Source: PubChem BioAssay
